This passage reports growth inhibition results from PubChem BioAssay (NCI).

Assay [1] can be described thus: NCI Yeast Anticancer Drug Screen. Data for the rad50 strain (AID 155).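 Note: 0% = growth of vehicle-only cultures of the same strain.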 The settings on record: S. cerevisiae rad50 strain growth inhibition, stronger effect = higher value. Put shortly:
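DNA repair mutant yeast, compound exposure, growth read-out; inhibition is taken relative to vehicle.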

Assay [2] is described as follows: NCI Yeast Anticancer Drug Screen. Data for the mec2-1 strain (AID 157). The settings on record: S. cerevisiae mec2-1 strain, stronger effect = higher value. Put shortly: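 Vehicle-treated cultures served as reference for growth inhibition of compound-exposed mec2-1 yeast.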
Assay [3] can be described thus: NCI Yeast Anticancer Drug Screen. Data for the sgs1 mgt1 strain (AID 161).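 Note: 0% = growth of cultures given vehicle only.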 The settings on record: S. cerevisiae sgs1 mgt1 strain, stronger effect = higher value. Summed up: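 Test agents were incubated with a DNA-repair-mutant yeast strain. Growth was then read and compared against vehicle-treated controls.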
The nature of assay [4]: NCI Yeast Anticancer Drug Screen. Data for the cln2 rad14 strain (AID 165).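 Note: 0% = growth equal to vehicle treated cultures.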 The settings on record: S. cerevisiae cln2 rad14 strain, stronger effect = higher value. Put shortly: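 Each compound was tested on cln2 rad14 yeast. Inhibition of growth was calculated against vehicle-exposed controls.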
Assay [5] in a line: NCI Yeast Anticancer Drug Screen. Data for the bub3 strain (AID 167). The settings on record: S. cerevisiae bub3 mutant strain, stronger effect = higher value. Put shortly:
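In this screen, a yeast mutant lacking normal mitotic checkpoint function is challenged with compound. Relative growth versus vehicle gives the inhibition value.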

The nature of assay [6]: NCI Yeast Anticancer Drug Screen. Data for the mlh1 rad18 strain (AID 175). The settings on record: S. cerevisiae mlh1 rad18 strain growth inhibition, stronger effect = higher value. Put shortly:
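Vehicle-treated cultures served as the reference for growth inhibition in a yeast strain carrying DNA damage repair alterations exposed to each compound.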

Setting [7] is: at 5.0 µM (retest, dose inferred, filed as 0.5).
Where [8] appears, read: at 50.0 µM (retest, dose inferred, filed as 5.0).

The panel holds about 79,000 compounds, 15% with a hit somewhere; the sample as a whole holds those more often. Unmarked numbers belong to inactive results. Activity calls are given as the source filed them. Cut-off read from the data, not from the text of the source: active = growth inhibition above about 70%; inactive = the rest.

Consider `CC(C)c1ccc(C(C)C)c(O)c1O`, for which the growth inhibition was 13% in assay [1] (setting [7]); 72% (active) in assay [1] (setting [8]); 82% (active) in assay [1] (at 50.0 µM); 24% in assay [2] (setting [7]); 73% (active) in assay [2] (setting [8]); 87.3% (active) in assay [2] (at 50.0 µM). The growth inhibition in assay [3] (setting [7]) was 22%; in assay [3] (setting [8]), 79% (active); in assay [3] (at 50.0 µM), 88% (active); in assay [4] (setting [7]) it was 21%; in assay [4] (setting [8]) it was 63%; in assay [4] (at 50.0 µM) it was 53.2%. For the same molecule, the growth inhibition is 7% in assay [5] (setting [7]); 67% in assay [5] (setting [8]); 87.2% (active) in assay [5] (at 50.0 µM); 7% in assay [6] (setting [7]); 94% (active) in assay [6] (setting [8]); 69.8% in assay [6] (at 50.0 µM).
`COC(=O)c1cc(-c2c[nH]cc2C(=O)OCc2ccccc2)cn1S(=O)(=O)c1ccc(C)cc1`: the growth inhibition is 17% in assay [1] (setting [7]); 6% in assay [1] (setting [8]); 92.5% (active) in assay [1] (at 50.0 µM); 18% in assay [2] (setting [7]); 11% in assay [2] (setting [8]); 93.1% (active) in assay [2] (at 50.0 µM). Further, the growth inhibition in assay [3] (setting [7]) was 7%; in assay [3] (setting [8]), -6%; in assay [3] (at 50.0 µM), 94.4% (active); in assay [4] (setting [7]) it was 2%; in assay [4] (setting [8]) it was 2%; in assay [4] (at 50.0 µM), 88.9% (active). The growth inhibition in assay [5] (setting [7]) is -39%; in assay [5] (setting [8]), 2%; in assay [5] (at 50.0 µM) it was 87.3% (active); in assay [6] (setting [7]), 24%; in assay [6] (setting [8]) it was 22%; in assay [6] (at 50.0 µM) it was 91.2% (active).
Turning to `CCCCCCCCCCCC(=O)C(=O)c1ccc(O)cc1O`, the growth inhibition was 52% in assay [1] (setting [7]); 88% (active) in assay [1] (setting [8]); 93.8% (active) in assay [1] (at 50.0 µM); 87% (active) in assay [2] (setting [7]); 93% (active) in assay [2] (setting [8]); 97.3% (active) in assay [2] (at 50.0 µM). Besides, the growth inhibition in assay [3] (setting [7]) was 91% (active); in assay [3] (setting [8]), 92% (active); in assay [3] (at 50.0 µM), 96.4% (active); in assay [4] (setting [7]), 25%; in assay [4] (setting [8]), 84% (active); in assay [4] (at 50.0 µM) it was 95.5% (active). Moreover, the growth inhibition was 45% in assay [5] (setting [7]); 90% (active) in assay [5] (setting [8]); 95.8% (active) in assay [5] (at 50.0 µM); 87% (active) in assay [6] (setting [7]); 92% (active) in assay [6] (setting [8]); 96.7% (active) in assay [6] (at 50.0 µM).
For the molecule `COc1cc(CSc2ccc(O)cc2)cc(OC)c1OC`, the growth inhibition in assay [1] (setting [7]) was -3%; in assay [1] (setting [8]), 34%; in assay [1] (at 50.0 µM), 79.1% (active); in assay [2] (setting [7]), -18%; in assay [2] (setting [8]), -16%; in assay [2] (at 50.0 µM), 84.3% (active). Besides, the growth inhibition in assay [3] (setting [7]) was -24%; in assay [3] (setting [8]), 29%; in assay [3] (at 50.0 µM), 84.9% (active); in assay [4] (setting [7]) it was -18%; in assay [4] (setting [8]), 4%; in assay [4] (at 50.0 µM), 50%. Moreover, the growth inhibition in assay [5] (setting [7]) was -13%; in assay [5] (setting [8]), 21%; in assay [5] (at 50.0 µM) it was 81.8% (active); in assay [6] (setting [7]), -5%; in assay [6] (setting [8]), -4%; in assay [6] (at 50.0 µM) it was 82.3% (active).
For the molecule `CN(C)c1nc(Cl)nc2c1ncn2C1OCC(O)C(O)C1O` (stereo not given), the growth inhibition in assay [1] (setting [7]) was -4%; in assay [1] (setting [8]), 3%; in assay [1] (at 50.0 µM), 10.7%; in assay [2] (setting [7]), -8%; in assay [2] (setting [8]), 4%; in assay [2] (at 50.0 µM), 22%. Moreover, the growth inhibition was 9% in assay [3] (setting [7]); 7% in assay [3] (setting [8]); 5.05% in assay [3] (at 50.0 µM); 1% in assay [4] (setting [7]); -6% in assay [4] (setting [8]); 1.25% in assay [4] (at 50.0 µM). Also, the growth inhibition is -1% in assay [5] (setting [7]); -7% in assay [5] (setting [8]); -5.1% in assay [5] (at 50.0 µM); 11% in assay [6] (setting [7]); 11% in assay [6] (setting [8]); 42.5% in assay [6] (at 50.0 µM).
In the case of `Cc1ccc(S(=O)(=O)N/N=C(\C=C\c2ccccc2)c2ccccc2)cc1`, the growth inhibition in assay [1] (setting [7]) is -1%; in assay [1] (setting [8]), 32%; in assay [1] (at 50.0 µM), 59.1%; in assay [2] (setting [7]), 5%; in assay [2] (setting [8]) it was 57%; in assay [2] (at 50.0 µM), 63.9%. Moreover, the growth inhibition is 24% in assay [3] (setting [7]); 47% in assay [3] (setting [8]); 59.5% in assay [3] (at 50.0 µM); -19% in assay [4] (setting [7]); 16% in assay [4] (setting [8]); 44.4% in assay [4] (at 50.0 µM). The growth inhibition in assay [5] (setting [7]) is 15%; in assay [5] (setting [8]), 49%; in assay [5] (at 50.0 µM) it was 41.1%; in assay [6] (setting [7]) it was 20%; in assay [6] (setting [8]), 70% (active); in assay [6] (at 50.0 µM), 37.1%.
For the molecule `O=C1CCC(Cc2ccc(I)cc2)C(=O)N1` (stereo not given), the growth inhibition was -5% in assay [1] (setting [7]); 3% in assay [1] (setting [8]); -2.9% in assay [1] (at 50.0 µM); 1% in assay [2] (setting [7]); 6% in assay [2] (setting [8]); -12.7% in assay [2] (at 50.0 µM). Also, the growth inhibition in assay [3] (setting [7]) was -11%; in assay [3] (setting [8]) it was 68%; in assay [3] (at 50.0 µM), 66.3%; in assay [4] (setting [7]), -5%; in assay [4] (setting [8]), 7%; in assay [4] (at 50.0 µM), -63.8%. Besides, the growth inhibition is -6% in assay [5] (setting [7]); -5% in assay [5] (setting [8]); -54.2% in assay [5] (at 50.0 µM); -6% in assay [6] (setting [7]); 1% in assay [6] (setting [8]); -4.6% in assay [6] (at 50.0 µM).
In the case of `O=C(c1ccccc1)C(Br)CCCC(Br)C(=O)c1ccccc1` (stereo not given), the growth inhibition is 30% in assay [1] (setting [7]); 64% in assay [1] (setting [8]); 97% (active) in assay [1] (at 50.0 µM); 16% in assay [2] (setting [7]); 51% in assay [2] (setting [8]); 96.3% (active) in assay [2] (at 50.0 µM). The growth inhibition in assay [3] (setting [7]) is 19%; in assay [3] (setting [8]), 81% (active); in assay [3] (at 50.0 µM) it was 96% (active); in assay [4] (setting [7]) it was 15%; in assay [4] (setting [8]) it was 32%; in assay [4] (at 50.0 µM) it was 67.2%. Besides, the growth inhibition in assay [5] (setting [7]) was 23%; in assay [5] (setting [8]), 73% (active); in assay [5] (at 50.0 µM) it was 97.3% (active); in assay [6] (setting [7]), 24%; in assay [6] (setting [8]), 60%; in assay [6] (at 50.0 µM) it was 95.5% (active).
With `CCNC1(C2c3ccccc3-c3ccccc32)c2ccccc2-c2ccccc21`, the growth inhibition in assay [1] (setting [7]) is 13%; in assay [1] (setting [8]), 84% (active); in assay [1] (at 50.0 µM), 20%; in assay [2] (setting [7]), -17%; in assay [2] (setting [8]) it was 25%; in assay [2] (at 50.0 µM), 11.8%. Moreover, the growth inhibition in assay [3] (setting [7]) was 4%; in assay [3] (setting [8]) it was 84% (active); in assay [3] (at 50.0 µM), 44.1%; in assay [4] (setting [7]) it was -12%; in assay [4] (setting [8]), 36%; in assay [4] (at 50.0 µM) it was 18.5%. The growth inhibition in assay [5] (setting [7]) is -4%; in assay [5] (setting [8]) it was 71% (active); in assay [5] (at 50.0 µM), 58.4%; in assay [6] (setting [7]), 30%; in assay [6] (setting [8]), 74% (active); in assay [6] (at 50.0 µM), 37%.
Take `CCCCc1[nH]ccc2c(C)c3nc4ccccc4c3cc12`: the growth inhibition in assay [1] (setting [7]) was 6%; in assay [1] (setting [8]), 93% (active); in assay [1] (at 50.0 µM), 96.8% (active); in assay [2] (setting [7]), -8%; in assay [2] (setting [8]), 96% (active); in assay [2] (at 50.0 µM) it was 91.2% (active). Also, the growth inhibition in assay [3] (setting [7]) is -14%; in assay [3] (setting [8]), 96% (active); in assay [3] (at 50.0 µM), 97.5% (active); in assay [4] (setting [7]) it was 2%; in assay [4] (setting [8]) it was 95% (active); in assay [4] (at 50.0 µM) it was 92.1% (active). Besides, the growth inhibition was 0% in assay [5] (setting [7]); 94% (active) in assay [5] (setting [8]); 88.7% (active) in assay [5] (at 50.0 µM); 21% in assay [6] (setting [7]); 95% (active) in assay [6] (setting [8]); 98.4% (active) in assay [6] (at 50.0 µM).
